This note sets out measurements from PubChem BioAssay (NCI).

About 83,000 compounds went through this panel and 20% of them were active in at least one assay; those are over-represented in the sample as a whole.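 Each cell line was grown in a 96-well plate and treated with one concentration of compound for 48 hours. Values below 10 were considered active.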 Unmarked numbers belong to inactive results. Active and inactive are the calls of the source.

This assay deals with CAKI-1 renal. Briefly: NCI-60 one-dose screen, 48 h (100 = growth as untreated, 0 = no growth, -100 = all killed). To be noted: 10 µM unless noted.
Regarding `O=c1oc2c(C(F)(F)F)cccc2cc1-c1csc(Nc2ccc(OCCF)cc2)n1`, the growth was 12.2%.
For the compound `CNC(=O)c1cc(Oc2ccc(NC(=O)Nc3ccc(Cl)c(SC)c3)c(F)c2)ccn1`, the growth was 70.1%.
The figure for `c1ccc2[nH]c(-c3ccc(Nc4nc(N5CCCC5)nc5[nH]ncc45)cc3)nc2c1` is -22.3% (active); for `CC/C=C\C/C=C\C[C@H]1C/C=C2/C(=O)C=C[C@@H]2C/C=C\CCC(=O)O1` it is 14.5%; for `COc1ccc(CN2c3ccccc3Sc3ccccc32)cc1O` it is 36.2%.
As for `CCOc1ccc(-n2nc(C(=O)Nc3cc(OC)c(OC)c(OC)c3)nc2-c2cc(OC)c(OC)c(OC)c2)cc1`, the growth is 77.4%.
The figure for `CC/C=C\C[C@H]1C/C=C2/C(=O)C=C[C@H]2C/C=C\CCCC(=O)O1` is 25.2%.
